Assay outcomes (PubChem BioAssay)
GLP1R ag – activates the human GLP-1 receptor; Potency, µM (doses to about 45.6 µM), inactives show at the highest dose activation, most hits filed as activators; P43220; actives 0.007% (n = 380,000); HEK293 GLP-1R CRE-luciferase, luminescence, 4-6 h; cells express a hypersensitive GLP-1R form; AID 624172; further: % of control where 0% means no effect
Target sequence (P43220 whole entry, looked up): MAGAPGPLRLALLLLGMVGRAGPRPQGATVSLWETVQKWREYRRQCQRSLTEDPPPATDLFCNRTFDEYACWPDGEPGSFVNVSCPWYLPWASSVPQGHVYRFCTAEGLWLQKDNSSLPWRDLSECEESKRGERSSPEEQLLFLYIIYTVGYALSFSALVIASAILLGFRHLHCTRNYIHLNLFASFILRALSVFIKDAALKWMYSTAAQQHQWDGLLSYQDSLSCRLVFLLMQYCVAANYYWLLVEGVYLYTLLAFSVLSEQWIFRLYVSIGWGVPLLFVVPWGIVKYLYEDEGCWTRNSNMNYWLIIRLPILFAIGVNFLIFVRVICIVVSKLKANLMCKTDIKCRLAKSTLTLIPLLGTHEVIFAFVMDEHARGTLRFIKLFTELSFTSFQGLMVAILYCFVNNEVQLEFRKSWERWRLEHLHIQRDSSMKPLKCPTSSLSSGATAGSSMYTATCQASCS
GLP1R inv ag – inverse agonists of human GLP-1 receptor; P43220; HEK293 GLP-1R CRE-luciferase, luminescence, 24 h; GLP-1R form is constitutively active; Potency, µM (titrated, usually from 38.3 µM), for inactives: at the highest dose activity change, negative = inhibition, usual class: inhibitors; actives 1.6% (n = 410,000); AID 624417; further: on the % scale 0 is the no-effect control and ±100 the full control effect; nearly all actives have a fitted effect of over 55% in size
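HEK293 cells stably co-expressing constitutively active GLP-1R and a cAMP-responsive luciferase reporter were seeded in DMEM with 10% Nu serum, given compounds after 12 h, and incubated 24 h at 37 deg C. Luminescence was then read.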
PTHR1 ag – PTHR1 (human) receptor agonism | Q03431 | HEK293 GP2 PTHR1 cells, GloSensor cAMP luminescence, 1 h | Potency, µM (highest dose often 115 µM), for inactives: top-dose activation, hits mostly activators | actives 0.075% (n = 410,000) | AID 743266; further: nearly all actives have a fitted effect of over 55% in size
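HEK-293-derived GP2 cells expressing PTHR1 and a GloSensor cAMP reporter, 3,000/well, plated overnight, given luciferin plus IBMX (each 0.5 mM as added) for 1 h at 37 °C, then compound for 1 h at 37 °C. Luminescence was read after 15 min at room temperature.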
HEK293 tox – cytotoxic in the GLP-1 receptor inverse agonist counter-screen; HEK293 cAMP-luciferase reporter cells, luminescence, 24 h; actives 0.13% (n = 410,000); Potency, µM (doses to about 38.3 µM), inactives show at the top dose activity change, negative = inhibition, hits mostly inhibitors;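 further: loss of luciferase light is scored as toxicity; on the % scale 0 is the no-effect control and ±100 the full control effect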
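A 23 nL compound transfer followed 12 hours of cell culture at 37 deg C; exposure then lasted 24 hr. Luciferase assay detection reagent was dispensed and plates read for luminescence after a 12 min room-temperature wait.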
The depositor's hits bear a star; i = inactive; ? = inconclusive; . = not tested or not shown; [ ] = another dose, or the depositor's remark. Only some compounds are listed: those with a hit (about 1.7% of all), similar ones and a draw of the others. The call rests on the fitted dose curve; in most records, active means well fitted curve in the direction sought with a large enough effect; inconclusive means small, poorly fitted or top-dose-only effect, or another doubt; inactive means no such curve, though single readings can be large; an effect the other way counts as inactive or inconclusive. Potency means the concentration at half of the fitted maximal effect.

SMILES | GLP1R ag | GLP1R inv ag | PTHR1 ag | HEK293 tox
Cc1cccc(Oc2ccc(S(=O)(=O)N3CCCCC3)cc2NC(=O)C2=COCCO2)c1 | 7% | 10µM* | -7% | 7%
CCCCCOc1ccc(CSCCNC(=S)Nc2ccccc2)cc1 | -4% | ? | -21% | -7%[1.53 µM]
O=C(CCCN1C(=O)/C(=C/c2ccccc2Cl)SC1=S)N1CCCC1 | -7% | 10µM* | -24% | ?
CCCCN1CC(O)C(O)C(O)C1CO (centres undefined) | -1% | . | . | .
CCN1CCN(c2ccc(S(=O)(=O)N3CCOCC3)cc2NC(=O)C(C)Oc2cccc(Cl)c2)CC1 (centres undefined) | 30% | ? | -68% | 0%
COC(=O)c1cccc(Nc2c(-c3ccc(OC)cc3)nc3nc[nH]n23)c1 | . | 62% | -7% | 4%
N=c1c2c(n(Cc3cccc(Cl)c3)c3c1CCC3)CCCC2 | -4% | -2% | -22% | 5µM*
CCCc1ccc(C(=O)NNc2cccc(C)c2)cc1 | 12% | 2.8µM* | i | ?
O=C(CCCOc1ccccc1)N1CCN(c2ccccn2)CC1 | -6% | 10µM* | -34%[57.5 µM] | -11%
COc1ccc(CNc2oc(COc3ccccc3)nc2C#N)cc1 | 1% | 10µM* | -94% | 9%
CCCCN(CCCNc1ncnc2nc[nH]c12)c1ccccc1 | -1% | 10µM* | -35% | -9%
Cc1nnc(N2CCN(c3ccccc3F)CC2)c2c1nnn2Cc1ccccc1Cl | . | 3% | -42% | -2%
Cc1cc(C)cc(NS(=O)(=O)c2ccc3[nH]cc(C(=O)NC4CCCCC4)c(=O)c3c2)c1 | . | 7.1µM* | -2% | -18%
NC(=O)N=Nc1c(O)[nH]c2ccc([N+](=O)[O-])cc12 | 3% | 11% | i | -17%
Cc1oc(-c2ccc(Cl)cc2)nc1CSCC(=O)NC1CCN(Cc2ccccc2)CC1 | 2% | ? | -84% | -8%
CC1=Nc2nc(N3CCCCCC3)c(C#N)c3c4c(nc(c23)N1)N(c1ccc2ccccc2c1)C(=O)C4 | -6% | 0.5µM* | i | 5%
N#C/C(N=Nc1ccccc1O)=N\Nc1ccccc1O | -17% | ? | -41% | 10µM*
O=C(NC1CC(=O)N(c2ccc(Cl)cc2)C1)C(=O)c1c[nH]c2ccccc12 (centres undefined) | . | -9% | -18% | 11%
Cc1ccc(CCNC(=O)c2ccc(CSCc3ccccc3Cl)o2)cc1 | . | ? | -29% | -1%
Cn1c(C(=O)NCc2ccc(F)cc2)cc2cc(S(=O)(=O)N3CCCCC3)ccc21 | . | 2% | -62% | -8%
CCOC(=O)c1ccccc1NS(=O)(=O)c1c(-c2ccc(C)cc2)csc1C(=O)OC | . | ? | -32% | 17%
O=C(c1cccc(NS(=O)(=O)c2ccc(F)c(F)c2)c1)N1CCN(C(c2ccccc2)c2ccccc2)CC1 | -7% | 4µM* | -32% | 8%
COc1ccccc1NS(=O)(=O)c1cc(C(=O)N2CCN(C/C=C/c3ccccc3)CC2)ccc1C | -1% | 10µM* | -6% | -11%
Cc1ccc(S(=O)(=O)N(CC(=O)Nc2ccccc2C(=O)O)c2cccc(Cl)c2C)cc1 | -10% | 8.9µM* | -4% | -16%
Cn1c(CN2CCCC2)nc2cc(NS(=O)(=O)c3ccc(Cl)cc3)ccc21 | -2% | 4µM* | -9%[57.5 µM] | 17%
SMILES | GLP1R ag | GLP1R inv ag | PTHR1 ag | HEK293 tox
CC(=O)c1nc2ccccc2n1CCc1ccccc1 | 19% | ? | -8% | 1%
COC(=O)c1cc(=O)n(Cc2ccco2)c(=Nc2ccc(F)c(Cl)c2)s1 | -12% | 2.8µM* | -36% | -15%
Cc1nc(-c2ccc(OCC(C)C)c(C#N)c2)sc1C(=O)O | -12% | . | . | .
COc1cccc(NC(=O)C(Sc2nnc(Nc3ccccc3C)s2)c2ccccc2)c1 (centres undefined) | -10% | 10µM* | i | ?
C=CCN(c1ccccc1OC)S(=O)(=O)c1cccc(C(=O)NCc2cccs2)c1 | 11% | ? | -13% | 8%
Cc1ccc(S(=O)(=O)N(C)C)cc1NC(=O)COC(=O)/C(=C/c1ccc(F)cc1)c1cccs1 | -1% | 10µM* | -7% | -9%
COc1cccc(/C=N/Nc2nnc(C)n2N)c1O | 2% | 10µM* | i | ?
Cc1ccc(CSc2nc3ccc(NC(=O)COc4ccccc4)cc3s2)cc1 | . | 14% | i | 6%
O=C(NCCc1ccccc1)c1cc(Sc2cccc(Cl)c2)nc2ccccc12 | 24% | 58% | -50% | 6%
